High-throughput results: PubChem, Broad Institute
aSyn 5UTR act = Activators via SNCA 5'UTR binding, MLPCN; alpha-synuclein 5'UTR reporter, activators screen; activity score, % (tested at 7.5 µM), hits read low; 300,000 compounds, 7.1% hits; in the data active means activity score below about -60%
* = called active by the depositor. Only a sample is shown.

SMILES	aSyn 5UTR act
Cc1oc2c(c1C(=O)c1ccc(Cl)cc1)C(=O)C(=O)c1ccccc1-2	-87*
CCOC(=O)Nc1nc2ccccc2s1	-125*
CCOC(=O)c1c(CSc2ccc(CC)cc2)oc2ccc(O)c(CN(C)C)c12	66
Cc1cnc(NC(=O)c2sc3ccccc3c2Cl)s1	59
Cc1cc(C(=O)Nc2cccc(C(=O)O)c2)c(C)o1	-92*
O=C(Nc1nccs1)c1ccc(COc2ccccc2)o1	-113*
O=C(Nc1cccs1)Nc1ccccc1Br	-89*
O=C1OC2(CCCCC2)OC(=O)C1=CNc1ccc2c(c1)OCO2	-83*
NC(=O)C1=NOC(CNc2ncc(C(F)(F)F)cc2Cl)C1 (stereo unspecified)	-72*
Cc1cccc(-c2nc(-c3ccncc3)no2)c1	-68*
Cc1ccc(OCC(=O)N2CCOCC2)cc1C	-68*
CCN1CCN(Cc2ccccc2NC(=O)Nc2ccc(C)cc2)CC1	-170*
CCCC(=O)Nc1ccc(-c2nc3cc(C)ccc3o2)cc1	-149*
COc1ccc(/C=N/NC(=O)c2nc(-c3ccccc3)n(-c3ccccc3)n2)c(O)c1	87
CSc1nnc(NC(=O)c2ccc(C)c(S(=O)(=O)N3CCOCC3)c2)s1	-73*
O=C(Nc1ccc(N2CCCCC2)cc1)C(Cl)c1ccccc1 (stereo unspecified)	-236*
Cc1ccc2nc(-c3ccc(NC(=O)c4ccco4)cc3)[nH]c2c1	-163*
COc1ccc(NC(=S)NC(=O)c2ccccc2Cl)cc1	-130*
Cc1c(C(=O)NCc2ccc3c(c2)OCO3)oc2ccc(S(=O)(=O)N3CCCCCC3)cc12	60
Cc1nc2ccc(NC(=O)c3sccc3C)cc2s1	-164*
Cn1c(=N)n(CC(=O)c2cccs2)c2ccccc21	-92*
Cc1nc(NC(=O)c2ccccc2)sc1Cc1ccc2c(c1)OCO2	-69*
O=C(/C(C=Nc1ccc(F)cc1)=C(/O)c1ccco1)C(F)(F)F	-113*
CCn1ccc(C(=O)Nc2cccc(Cl)c2)n1	-159*
Oc1ccccc1Nc1ncnc2c1oc1ccccc12	-88*
SMILES	aSyn 5UTR act
COc1ccc(C2=NN3C(C2)c2ccccc2OC32C(=O)N(C)c3ccccc32)cc1 (stereo unspecified)	-131*
O=C(/C=C/Nc1ccc([N+](=O)[O-])cc1Br)c1cccc2ccccc12	-163*
CSc1nsc(SCC(=O)Nc2ccc3c(c2)OCCO3)n1	-136*
Cc1ccc(/C=C/c2nc3ccccc3s2)s1	71
O=[N+]([O-])c1cc(-c2n(-c3ccccn3)c3ccccc3[n+]2-c2ccccn2)ccc1Cl	-88*
O=C(Nc1ccc(Br)cc1)c1cnc[nH]1	-107*
COc1ccc(N/C=C2\CCc3ccccc3C2=O)cc1	94
CC(=O)Nc1ccc(Nc2nc(C)c([N+](=O)[O-])c(Nc3ccccc3)n2)cc1	58
COc1ccc(Nc2ccnc(Nc3ccc(OC)cc3)n2)cc1	-120*
CCOC(=O)C1(Cc2cccc(OC)c2)CCCN(C(=O)CCN2CCCO2)C1 (stereo unspecified)	-112*
O=C(Nc1ccc(N2CCOCC2)cc1)Nc1ccc(Cl)c(Cl)c1	-139*
O=C1N/C(=C/c2ccsc2)C(=O)N1c1ccccc1	-96*
COc1ccc(C)c2sc(=NC(=O)c3cccc(N4C(=O)CCC4=O)c3)n(C)c12	-93*
O=C(Oc1ccccc1/C=C\C(=O)c1cc2ccccc2o1)c1ccccc1	-300*
Cc1c(C(=O)Nc2cccc3cccnc23)oc2ccccc12	-118*
O=C(Nc1ccc2oc(-c3ccccc3F)nc2c1)c1ccc([N+](=O)[O-])o1	-142*
CC(C)(C)C(=O)Nc1nnc(SCc2cccc(F)c2)s1	-174*
COc1ccccc1NC(=O)c1ccc(-c2ccccc2F)o1	-145*
O=C(O)C1CC(=O)N(c2ccc(OCc3ccccc3)cc2)C1 (stereo unspecified)	-66*
Cc1ccc(-n2sc3ccccc3c2=O)cc1	-121*
CN(C)/C=N/c1ncn(-c2ncc(C(F)(F)F)cc2Cl)n1	-85*
CC(=O)c1c(C)[nH]c(C(=O)CSc2nnc(C)s2)c1C	-110*
Cc1cc(-c2ccco2)c(C#N)c2nc3ccccc3n12	-100*
O=c1oc2cc(Cl)ccc2n1CSc1nc2ccccc2s1	-165*
COc1ccc2c(c1)C1=NN(/C(C)=C/C(C)=O)C(c3cccc(F)c3)C1CC2 (stereo unspecified)	-64*
SMILES	aSyn 5UTR act
O=C1c2ccccc2S(=O)(=O)N1CC1CC(c2ccccc2)=NO1 (stereo unspecified)	-144*
CCC(C)c1ccc(NC(=O)c2[nH]c(C)c(C(C)=O)c2C)cc1 (stereo unspecified)	-149*
O=c1oc2cc(OCc3ccc(F)cc3F)ccc2cc1-c1ccccn1	-101*
CCCC(=O)Nc1sc2c(c1C#N)CCCCC2	-167*
N/C(=N\OC(=O)c1cccs1)c1ccc(Cl)cc1	-104*
COc1ccc(-c2csc(N(C)C(=O)c3ccco3)n2)cc1	-182*
CCOC(=O)c1ccc(Nc2cc(C)nc(-c3ccccc3)n2)cc1	-213*
COc1cc2ccccc2cc1C(=O)N/N=C/c1ccc2c(c1)OCO2	-163*
